Records with an inconclusive call do not appear. Active and inactive are the calls of the source. Rule for the calls, unless noted: active = hit-call score of the fitted dose curve at least 0.9, where 1 is the maximum; inactive = score below 0.9.
Legend:
[1] = ATG_M_06_TRANS: Attagene TRANS-FACTORIAL HepG2 Assay for M06 Transcription Factor (Internal Marker) (AID 2282983; active = hit-call score of the fitted dose curve at least 0.9, where 1 is the maximum;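 note: reporter transcript level by RT-PCR then capillary electrophoresis fluorescence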); conditions: HepG2 Attagene TRANS M06 internal marker reporter
Outline: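 Read-out: fluorescent reporter cDNA fragments resolved by capillary electrophoresis after RT-PCR and HpaI cut. Source cells were HepG2 carrying transfected multi-reporter GAL4 constructs, dosed 24 h. Increase over DMSO control analysed.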

[2] = ATG_M_32_TRANS: Attagene TRANS-FACTORIAL HepG2 Assay for M32 Transcription Factor (Internal Marker) (AID 2282984; active = hit-call score of the fitted dose curve at least 0.9, where 1 is the maximum;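 note: transcript level of a background control reporter unit measured by RT-PCR and capillary electrophoresis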); conditions: HepG2 Attagene TRANS M32 internal marker reporter
Outline: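 Cell-based TRANS-format assay in HepG2: exogenous chimeric GAL4 reporter units transiently expressed, compounds applied 24 h. Reporter mRNA detected by RT-PCR plus capillary electrophoresis; this readout is an internal background marker.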

[3] = molecular target: Transcriptional activator Myb (Homo sapiens) (UniProt P10242); assay: ATG_Myb_CIS: Attagene CIS-FACTORIAL HepG2 Assay for human Myeloblastosis (Myb) Proto-Oncogene Transcription Factor (AID 2282986); conditions: HepG2 Attagene CIS-FACTORIAL Myb reporter transcription; actives raise or lower the signal
Transcriptional activator Myb (Homo sapiens), sequence (P10242 whole entry, looked up): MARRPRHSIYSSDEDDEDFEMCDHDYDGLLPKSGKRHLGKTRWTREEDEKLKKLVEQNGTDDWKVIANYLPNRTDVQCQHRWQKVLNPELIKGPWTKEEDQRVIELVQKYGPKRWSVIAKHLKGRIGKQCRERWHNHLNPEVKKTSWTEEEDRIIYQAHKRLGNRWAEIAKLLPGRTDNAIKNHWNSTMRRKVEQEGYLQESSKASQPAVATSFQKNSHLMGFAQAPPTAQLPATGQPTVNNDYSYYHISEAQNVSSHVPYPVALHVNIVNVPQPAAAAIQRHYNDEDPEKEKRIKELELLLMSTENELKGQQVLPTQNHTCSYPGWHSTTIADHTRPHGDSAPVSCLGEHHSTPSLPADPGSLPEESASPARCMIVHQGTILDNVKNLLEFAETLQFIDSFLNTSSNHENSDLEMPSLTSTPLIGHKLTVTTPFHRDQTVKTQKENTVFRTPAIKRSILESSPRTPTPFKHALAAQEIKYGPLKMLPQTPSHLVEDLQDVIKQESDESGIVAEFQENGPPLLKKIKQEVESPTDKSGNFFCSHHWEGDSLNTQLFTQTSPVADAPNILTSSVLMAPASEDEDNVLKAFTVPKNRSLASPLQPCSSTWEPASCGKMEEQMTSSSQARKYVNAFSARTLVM
Outline: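 Multiplexed cis-reporter system in HepG2: transient transfection, 24 h treatment, mRNA readout by RT-PCR and capillary electrophoresis. Both increases and decreases are scored versus DMSO negative control.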

[4] = molecular target: Nuclear respiratory factor 1 (Homo sapiens) (UniProt Q16656); assay: ATG_NRF1_CIS: Attagene CIS-FACTORIAL HepG2 Assay for human Nuclear Respiratory Factor 1 (NRF1) Orphan Gene (AID 2282987); conditions: HepG2 NRF1 cis-element reporter, Attagene multiplex; actives raise or lower the signal
Nuclear respiratory factor 1 (Homo sapiens), sequence (Q16656 whole entry, looked up): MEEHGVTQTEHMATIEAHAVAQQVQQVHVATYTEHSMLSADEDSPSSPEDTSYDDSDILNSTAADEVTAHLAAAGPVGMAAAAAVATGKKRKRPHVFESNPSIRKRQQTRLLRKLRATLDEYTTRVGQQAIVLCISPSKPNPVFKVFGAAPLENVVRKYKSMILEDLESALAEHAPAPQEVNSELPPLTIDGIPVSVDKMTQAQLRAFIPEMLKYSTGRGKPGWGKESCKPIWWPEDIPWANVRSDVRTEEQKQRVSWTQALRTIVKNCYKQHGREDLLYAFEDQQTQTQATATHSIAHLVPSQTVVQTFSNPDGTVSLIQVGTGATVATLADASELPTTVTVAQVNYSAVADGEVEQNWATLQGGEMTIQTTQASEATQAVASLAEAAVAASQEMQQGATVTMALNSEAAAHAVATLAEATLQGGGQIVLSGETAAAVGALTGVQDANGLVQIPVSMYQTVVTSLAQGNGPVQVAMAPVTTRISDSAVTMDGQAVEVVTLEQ
Outline: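 Endogenous factor activity was captured via cis-element-driven reporter transcripts in HepG2 cells. Following 24 h chemical treatment, transcripts were quantified by RT-PCR and capillary electrophoresis.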

[5] = ATG_NFI_CIS: Attagene CIS-FACTORIAL HepG2 Assay for human Nuclear Factor I (NFI) (AID 2282989); conditions: HepG2 cis-regulatory reporter, NFI response element transcription; actives raise or lower the signal
Outline: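 Cells: human liver HepG2, transiently transfected with promoter-regulated reporter transcription units. Exposure 24 h. Detection: fluorescent RT-PCR products separated by capillary electrophoresis, normalised to DMSO negative control.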

[6] = molecular target: Myc proto-oncogene protein (Homo sapiens) (UniProt P01106); assay: ATG_Myc_CIS: Attagene CIS-FACTORIAL HepG2 Assay for human Myelocytomatosis (Myc) Proto-Oncogene Transcription Factor (AID 2282990); conditions: HepG2, Attagene cis-reporter transcription factor activity; actives raise or lower the signal
Myc proto-oncogene protein (Homo sapiens), sequence (P01106 whole entry, looked up): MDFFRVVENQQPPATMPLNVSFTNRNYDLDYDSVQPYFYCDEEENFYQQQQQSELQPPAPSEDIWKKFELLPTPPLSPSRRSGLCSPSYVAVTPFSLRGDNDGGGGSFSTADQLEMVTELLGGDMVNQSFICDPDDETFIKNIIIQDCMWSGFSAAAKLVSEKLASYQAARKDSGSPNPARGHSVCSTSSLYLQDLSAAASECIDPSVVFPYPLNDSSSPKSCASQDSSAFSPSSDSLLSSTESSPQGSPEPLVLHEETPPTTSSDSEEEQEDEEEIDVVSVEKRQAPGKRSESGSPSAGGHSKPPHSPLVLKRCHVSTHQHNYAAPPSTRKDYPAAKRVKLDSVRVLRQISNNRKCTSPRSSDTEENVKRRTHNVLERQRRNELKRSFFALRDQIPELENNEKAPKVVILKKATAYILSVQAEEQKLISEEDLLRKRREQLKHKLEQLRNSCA
Outline: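 HepG2, transient MRTU transfection (cis promoters, endogenous TFs); 24 h dosing; TriZol RNA → oligo(dT) RT → PCR → 6-FAM primer extension → HpaI cut → CE. Bidirectional fit vs DMSO.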

[7] = ATG_NF_kB_CIS: Attagene CIS-FACTORIAL HepG2 Assay for human Nuclear Factor Kappa B (NF-kB) (AID 2282991); conditions: HepG2 Attagene cis-factorial NF-kB reporter mRNA; actives raise or lower the signal
Outline: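 After 24 h compound incubation, transfected HepG2 cells yield total RNA; reporter cDNA is PCR-amplified, end-labelled with 6-FAM, HpaI-digested and analysed on a genetic analyser. Endogenous factor activity, DMSO-referenced bidirectional fit.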

[8] = ATG_NRF2_ARE_CIS: Attagene CIS-FACTORIAL HepG2 Assay for human Nuclear Factor Erythroid 2 Related Factor 2 (NFR2) response to Antioxidant Response Elements (ARE) (AID 2282992); conditions: HepG2 Attagene ARE/NRF2 reporter, transcription factor activity; actives raise or lower the signal;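 for AC50: reporter mRNA level measured by RT-PCR and capillary electrophoresis fluorescence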
Outline: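 Endogenous transcription factor activity in human liver HepG2 cells is tracked via a cis-element-driven reporter within a multiplexed set. mRNA induction is read by RT-PCR and capillary electrophoresis after 24 h, with DMSO as baseline.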

[9] = ATG_Oct_MLP_CIS: Attagene CIS-FACTORIAL HepG2 Assay for human Octamer-Binding Transcription Factor (Oct) (AID 2282993); conditions: HepG2 Attagene cis-factorial Oct reporter, mRNA; actives raise or lower the signal
Outline: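 HepG2, transient MRTU transfection, cis promoter elements; 24 h dosing; RT-PCR/CE fluorescence read-out of reporter mRNA; fit both directions vs DMSO.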

[10] = molecular target: Cellular tumor antigen p53 (Homo sapiens) (UniProt P04637); assay: ATG_p53_CIS: Attagene CIS-FACTORIAL HepG2 Assay for human p53 Transcription Factor (AID 2282994); conditions: HepG2 p53 cis-element reporter, Attagene mRNA; actives raise or lower the signal
Cellular tumor antigen p53 (Homo sapiens), sequence (P04637 whole entry, looked up, the tested form may be a part): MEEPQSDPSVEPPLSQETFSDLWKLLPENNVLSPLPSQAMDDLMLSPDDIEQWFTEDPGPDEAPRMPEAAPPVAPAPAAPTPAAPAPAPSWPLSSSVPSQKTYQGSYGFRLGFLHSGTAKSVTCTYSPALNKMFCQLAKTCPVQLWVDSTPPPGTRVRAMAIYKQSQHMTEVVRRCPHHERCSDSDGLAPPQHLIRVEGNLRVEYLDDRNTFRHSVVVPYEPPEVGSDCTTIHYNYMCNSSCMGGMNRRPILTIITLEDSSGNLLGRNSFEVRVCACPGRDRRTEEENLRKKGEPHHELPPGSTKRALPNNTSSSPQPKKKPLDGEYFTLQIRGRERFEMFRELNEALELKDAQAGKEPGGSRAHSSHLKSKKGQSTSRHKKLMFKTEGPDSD
Outline: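 Steps: transfect HepG2 with multiplexed cis reporter constructs; dose chemicals 24 h; extract RNA, reverse-transcribe, PCR-amplify reporter sequences; FAM-label, HpaI-digest, resolve fragments by CE. Activity fitted both directions relative to DMSO.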

[11] = molecular target: human Peroxisome Proliferator-activated Receptor alpha (PPARa), PPARA (gene 5465) (UniProt Q07869); assay: ATG_PPARa_TRANS: Attagene TRANS-FACTORIAL HepG2 Assay for human Peroxisome Proliferator-activated Receptor alpha (PPARa) (AID 2283001; active = hit-call score of the fitted dose curve at least 0.9, where 1 is the maximum)
human Peroxisome Proliferator-activated Receptor alpha (PPARa), PPARA (gene 5465), sequence (Q07869 whole entry, looked up, the tested form may be a part): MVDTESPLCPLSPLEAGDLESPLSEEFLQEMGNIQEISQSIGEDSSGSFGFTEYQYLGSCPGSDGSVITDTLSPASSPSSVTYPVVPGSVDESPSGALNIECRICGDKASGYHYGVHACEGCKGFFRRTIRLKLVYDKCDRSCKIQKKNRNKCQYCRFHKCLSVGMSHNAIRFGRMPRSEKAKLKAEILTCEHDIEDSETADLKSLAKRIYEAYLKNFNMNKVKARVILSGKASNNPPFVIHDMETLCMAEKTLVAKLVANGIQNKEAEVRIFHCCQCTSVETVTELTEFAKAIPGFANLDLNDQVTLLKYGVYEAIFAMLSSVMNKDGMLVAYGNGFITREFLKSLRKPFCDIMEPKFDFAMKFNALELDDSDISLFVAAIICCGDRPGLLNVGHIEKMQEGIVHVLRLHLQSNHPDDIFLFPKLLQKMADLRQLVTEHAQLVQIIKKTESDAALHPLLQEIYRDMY
Outline: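 Transfected HepG2 cells treated with test chemical for 24 h. RNA isolated, reverse-transcribed with oligo(dT), PCR-amplified, FAM-labelled and HpaI-digested. Fragments sized by capillary electrophoresis; gain-of-signal fit relative to DMSO.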

[12] = molecular target: Nuclear receptor subfamily 4 group A member 2 (Homo sapiens) (UniProt P43354); assay: ATG_NURR1_TRANS: Attagene TRANS-FACTORIAL HepG2 Assay for human Nuclear Receptor Related Protein 1 (NURR1) (AID 2282985; active = hit-call score of the fitted dose curve at least 0.9, where 1 is the maximum); conditions: HepG2 Attagene TRANS reporter, mRNA readout
Nuclear receptor subfamily 4 group A member 2 (Homo sapiens), sequence (P43354 whole entry, looked up, the tested form may be a part): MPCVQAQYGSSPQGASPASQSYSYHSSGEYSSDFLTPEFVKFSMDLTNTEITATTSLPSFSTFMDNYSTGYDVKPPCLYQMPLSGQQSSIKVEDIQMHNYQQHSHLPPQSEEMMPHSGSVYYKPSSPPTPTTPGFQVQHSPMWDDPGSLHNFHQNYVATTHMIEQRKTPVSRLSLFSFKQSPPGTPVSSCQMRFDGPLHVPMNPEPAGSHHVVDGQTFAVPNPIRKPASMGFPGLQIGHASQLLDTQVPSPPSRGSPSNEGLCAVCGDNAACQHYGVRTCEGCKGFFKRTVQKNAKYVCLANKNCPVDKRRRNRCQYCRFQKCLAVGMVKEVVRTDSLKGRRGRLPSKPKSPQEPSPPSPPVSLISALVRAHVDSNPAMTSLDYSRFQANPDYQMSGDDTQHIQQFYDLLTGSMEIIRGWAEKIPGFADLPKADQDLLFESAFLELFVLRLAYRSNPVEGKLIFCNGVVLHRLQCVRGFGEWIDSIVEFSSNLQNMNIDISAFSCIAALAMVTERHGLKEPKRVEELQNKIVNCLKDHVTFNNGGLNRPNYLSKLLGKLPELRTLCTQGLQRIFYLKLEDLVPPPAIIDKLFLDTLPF
Outline: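 Measures transcriptional activation by an exogenous NR-Gal4 chimera in transfected HepG2 liver cells. After 24 h, reporter RNA is reverse-transcribed, amplified and resolved by capillary electrophoresis; DMSO defines baseline.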

[13] = BSK_3C_TissueFactor: BioMAP Diversity Plus: 3C Assay for Tissue Factor Biomarker Activity (AID 2282997); conditions: BioMAP 3C HUVEC, tissue factor biomarker readout; actives raise or lower the signal
Outline: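 HUVEC, 3C system, 24 h post-dose; Tissue Factor by ELISA; bidirectional fit vs DMSO baseline.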

[14] = BSK_3C_uPAR: BioMAP Diversity Plus: 3C Assay for Urokinase-type plasminogen activator receptor (uPAR) Biomarker Activity (AID 2282998); conditions: BioMAP 3C HUVEC, uPAR biomarker ELISA; actives raise or lower the signal
Outline: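 A multiplexed primary-cell system built on human umbilical vein endothelium was used, with chemical present for 24 h before reading. Cell-surface uPAR was detected by ELISA; signal change in either direction counted against DMSO.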

[15] = BSK_4H_Eotaxin3: BioMAP Diversity Plus: 4H Assay for Eotaxin 3 Biomarker Activity (AID 2283000); conditions: primary human endothelial cells (HUVEC); actives raise or lower the signal
Outline: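 Readout is Eotaxin-3 (CCL26) level by ELISA in primary human umbilical vein endothelial cells harvested 24 h after chemical exposure; activity fitted in both directions against DMSO control.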

[16] = molecular target: human Peroxisome Proliferator-activated Receptor delta (PPARd), PPARD (gene 5467) (UniProt Q03181); assay: ATG_PPARd_TRANS: Attagene TRANS-FACTORIAL HepG2 Assay for human Peroxisome Proliferator-activated Receptor delta (PPARd) (AID 2283002; active = hit-call score of the fitted dose curve at least 0.9, where 1 is the maximum)
human Peroxisome Proliferator-activated Receptor delta (PPARd), PPARD (gene 5467), sequence (Q03181 whole entry, looked up, the tested form may be a part): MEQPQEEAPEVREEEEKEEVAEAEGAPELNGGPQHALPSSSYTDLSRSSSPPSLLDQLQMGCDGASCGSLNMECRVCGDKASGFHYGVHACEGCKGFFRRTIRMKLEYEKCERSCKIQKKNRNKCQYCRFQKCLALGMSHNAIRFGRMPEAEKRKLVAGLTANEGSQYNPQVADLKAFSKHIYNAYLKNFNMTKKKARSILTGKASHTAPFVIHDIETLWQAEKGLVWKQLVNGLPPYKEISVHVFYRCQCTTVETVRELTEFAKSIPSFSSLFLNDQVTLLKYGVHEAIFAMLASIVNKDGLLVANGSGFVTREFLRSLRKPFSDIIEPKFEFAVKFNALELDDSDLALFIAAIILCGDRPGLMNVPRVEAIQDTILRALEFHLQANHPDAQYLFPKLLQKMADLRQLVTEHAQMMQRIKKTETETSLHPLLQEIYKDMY
Outline: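 Transient HepG2 transfection (multiple GAL4-UAS RTUs, chimeric receptor-Gal4); 24 h dosing; total RNA → oligo(dT) RT → PCR → 6-FAM primer extension → HpaI cut → CE. Positive direction vs DMSO.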

[17] = read-out: Intercellular Adhesion Molecule 1 (ICAM1), ICAM1 (gene 3383); assay: BSK_3C_ICAM1: BioMAP Diversity Plus: 3C Assay for Intercellular Adhesion Molecule 1 (ICAM1) Biomarker Activity (AID 2283003); conditions: primary human endothelial cells (HUVEC); actives raise or lower the signal
Outline: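 ELISA read-out of ICAM-1; HUVEC (primary human), 3C system, 24 h post-dosing; bidirectional fit vs DMSO baseline.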

[18] = molecular target: human Retinoic Acid Receptor beta (RARb), RARB (gene 5915) (UniProt P10826); assay: ATG_RARb_TRANS: Attagene TRANS-FACTORIAL HepG2 Assay for human Retinoic Acid Receptor beta (AID 2283004; active = hit-call score of the fitted dose curve at least 0.9, where 1 is the maximum)
human Retinoic Acid Receptor beta (RARb), RARB (gene 5915), sequence (P10826 whole entry, looked up, the tested form may be a part): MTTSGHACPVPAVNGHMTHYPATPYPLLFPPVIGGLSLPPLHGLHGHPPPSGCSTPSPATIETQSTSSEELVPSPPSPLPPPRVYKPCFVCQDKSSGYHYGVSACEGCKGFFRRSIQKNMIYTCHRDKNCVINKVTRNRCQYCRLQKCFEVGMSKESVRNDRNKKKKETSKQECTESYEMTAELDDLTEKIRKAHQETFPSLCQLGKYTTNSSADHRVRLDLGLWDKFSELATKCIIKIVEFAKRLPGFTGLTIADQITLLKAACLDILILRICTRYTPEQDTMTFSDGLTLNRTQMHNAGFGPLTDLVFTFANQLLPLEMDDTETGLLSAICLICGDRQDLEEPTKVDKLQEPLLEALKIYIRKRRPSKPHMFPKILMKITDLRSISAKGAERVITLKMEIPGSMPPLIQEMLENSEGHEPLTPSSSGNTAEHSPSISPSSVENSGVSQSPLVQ
Outline: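 Readout is reporter mRNA induction: RNA reverse-transcribed, PCR-amplified, FAM-labelled, HpaI-cut and resolved by capillary electrophoresis. Transiently transfected HepG2 cells carrying exogenous NR–Gal4 chimeras were dosed for 24 h; activity fitted upward relative to DMSO.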

Measured: AC50

COP(=O)(OC)OC
inactive: [1] | [2] | [3] | [4] | [5] | [6] | [7] | [8] | [9] | [10] | [11]

CCCCCCCCC(=O)NCc1ccc(O)c(OC)c1
inactive: [1] | [2] | [12] | [6] | [7] | [9] | [13] | [14] | [15] | [11] | [16] | [17]
active: [5] 151 µM | [8] 38.3 µM

CC(=O)C(Cl)C(=O)N(C)C (configuration not stated)
inactive: [1] | [2] | [12] | [3] | [4] | [5] | [9] | [11] | [17]
active: [8] 25.9 µM | [10] 178 µM | [13] 5.13 µM | [14] 30.1 µM | [15] 21.6 µM

C[C@]12CC[C@H](O)CC1=CC[C@@H]1[C@@H]2CC[C@]2(C)C(=O)CC[C@@H]12
inactive: [1] | [2] | [3] | [4] | [5] | [7] | [8] | [9] | [11] | [18]

Clc1nc(Cl)nc(Cl)n1
inactive: [1] | [2] | [12] | [3] | [4] | [5] | [6] | [7] | [8] | [9] | [10] | [11] | [16]
